Experimental data taken from PubChem BioAssay (Tox21).
Where “and” joins values, the source holds several entries; their conditions need not be identical. Equal entries are not always repeated. Records with an inconclusive call do not appear. Entries that show only a call come without a potency. Some structures have more than one record in an assay (separate samples or runs), and their calls can disagree. Calls of active or inactive are those of the source. Unless noted, calls follow the shape of the dose curve; as a rule, active = well fitted curve in the direction sought with a large enough effect in the repeat runs; inconclusive = weak or mixed curves; inactive = no such curve, though single readings can be large; an effect the other way counts as inactive or inconclusive.

How the values were obtained:
[1] = molecular target: Acetylcholinesterase (Homo sapiens) (UniProt P22303); assay: Acetylcholinesterase (AChE) small molecule antagonists: enzyme-based qHTS assay (AID 1347397; calls by dose curve; also: nearly all actives have a fitted effect of over 55% in size); settings: Potency: AChE enzyme activity inhibition
Method in brief: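 Recombinant human AChE, dispensed at 50 mU/mL, was preincubated with Tox21 10K compounds or DMSO vehicle for 30 min at room temperature. DTNB plus acetylthiocholine was then added, and thiocholine was measured colorimetrically after a further 10 min.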

[2] = molecular target: Acetylcholinesterase (Homo sapiens) (UniProt P22303); assay: Acetylcholinesterase (AChE) small molecule antagonists: fluorescence cell-based qHTS assay (AID 1347398; calls by dose curve; also: nearly all actives have a fitted effect of over 50% in size); settings: Potency: AChE activity
Method in brief: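 Human SH-SY5Y cells were plated overnight at 37 C, exposed to compound for 30 min at 37 C, 5% CO2, then given acetylthiocholine plus Thiolite Green for 40 min at room temperature; thiocholine fluorescence (Ex/Em 490/520 nm) reports endogenous AChE activity.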

[3] = molecular target: Acetylcholinesterase (Homo sapiens) (UniProt P22303); assay: Acetylcholinesterase (AChE) small molecule antagonists: enzyme-based qHTS assay with human liver microsomes (AID 1347399; calls by dose curve; also: nearly all actives have a fitted effect of over 60% in size); settings: Potency: qHTS inhibition
Method in brief: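 Recombinant human AChE (50 mU/mL in the enzyme mix) and human liver microsomes (0.25 mg/mL final) were preincubated with compound and NADPH (0.25 mg/mL final) for 30 min at 37 C. Acetylthiocholine/DTNB was then added; thiocholine was read colorimetrically after 10 min at room temperature.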

[4] = molecular target: Cytochrome P450 2D6 (Homo sapiens) (UniProt P10635); assay: Cytochrome P450 Family 2 Subfamily D Member 6 (CYP2D6) small molecule antagonists: luciferase reporter qHTS assay (AID 1671196); also: nearly all actives have a fitted effect of over 50% in size
Method in brief: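 Read-out is luminescence from luciferin formed by CYP2D6 turnover of a proluciferin substrate, recorded as relative luminescence units. Reactions ran 1 h at room temperature after NADPH regeneration solution was added.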

[5] = molecular target: Cytochrome P450 2C19 (Homo sapiens) (UniProt P33261); assay: Cytochrome P450 Family 2 Subfamily C Member 19 (CYP2C19) small molecule antagonists: luciferase reporter qHTS assay (AID 1671197); also: nearly all actives have a fitted effect of over 65% in size
Method in brief: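 Enzyme-substrate mix with proluciferin substrate (P450-Glo CYP2C19 system) preincubated with compounds 10 min at room temperature; NADPH regeneration solution added, 37C for 1 h; detection reagent stops reaction, luminescence read after 20 min. Ketoconazole positive control.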

[6] = molecular target: Cytochrome P450 2C9 (Homo sapiens) (UniProt P11712); assay: Cytochrome P450 Family 2 Subfamily C Member 9 (CYP2C9) small molecule antagonists: luciferase reporter qHTS assay (AID 1671198); also: nearly all actives have a fitted effect of over 50% in size
Method in brief: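 CYP2C9 activity was measured with a P450-Glo proluciferin substrate. Enzyme–substrate mix was held with compound for 10 min at room temperature, then NADPH regeneration solution was added for 1 h at 37C. Luciferin product was read as luminescence.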

[7] = molecular target: Cytochrome P450 1A2 (Homo sapiens) (UniProt P05177); assay: Cytochrome P450 Family 1 Subfamily A Member 2 (CYP1A2) small molecule antagonists: luciferase reporter qHTS assay (AID 1671199); also: nearly all actives have a fitted effect of over 50% in size
Method in brief: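 P450-Glo CYP1A2, 1536-well qHTS: enzyme/proluciferin substrate + cpd (DMSO), 10 min RT; NADPH regen, 1 h RT; detection reagent, 20 min; luminescence, RLU.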

[8] = molecular target: Voltage-gated inwardly rectifying potassium channel KCNH2 (Homo sapiens) (UniProt Q12809); assay: Human Ether-a-go-go-Related Gene (hERG) channel small molecule antagonists: fluorescence cell-based qHTS assay (AID 1671200); also: nearly all actives have a fitted effect of over 50% in size
Method in brief: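 hERG-U2OS cells plated overnight at 37 C, loaded with FluxOR II dye 1 h at RT in dark; after 10 min, thallium stimulus added. Fluorescence (480/540 nm) read kinetically for 2 min at 1 s intervals.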

[9] = molecular target: Cytochrome P450 3A4 (Homo sapiens) (UniProt P08684); assay: Cytochrome P450 Family 3 Subfamily A Member 4 (CYP3A4) small molecule antagonists: luciferase reporter qHTS assay (AID 1671201); also: nearly all actives have a fitted effect of over 50% in size
Method in brief: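 P450-Glo CYP3A4 luminescent assay: compounds preincubated 10 min at room temperature with enzyme and proluciferin substrate, NADPH regeneration added, 1 h room-temperature reaction, stopped with luciferin detection reagent; luminescence read after 20 min. Ketoconazole positive control.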
Potency is read from the fitted curve at half-maximal effect.

Sequence of Cytochrome P450 2D6 (Homo sapiens) (P10635 whole entry, looked up): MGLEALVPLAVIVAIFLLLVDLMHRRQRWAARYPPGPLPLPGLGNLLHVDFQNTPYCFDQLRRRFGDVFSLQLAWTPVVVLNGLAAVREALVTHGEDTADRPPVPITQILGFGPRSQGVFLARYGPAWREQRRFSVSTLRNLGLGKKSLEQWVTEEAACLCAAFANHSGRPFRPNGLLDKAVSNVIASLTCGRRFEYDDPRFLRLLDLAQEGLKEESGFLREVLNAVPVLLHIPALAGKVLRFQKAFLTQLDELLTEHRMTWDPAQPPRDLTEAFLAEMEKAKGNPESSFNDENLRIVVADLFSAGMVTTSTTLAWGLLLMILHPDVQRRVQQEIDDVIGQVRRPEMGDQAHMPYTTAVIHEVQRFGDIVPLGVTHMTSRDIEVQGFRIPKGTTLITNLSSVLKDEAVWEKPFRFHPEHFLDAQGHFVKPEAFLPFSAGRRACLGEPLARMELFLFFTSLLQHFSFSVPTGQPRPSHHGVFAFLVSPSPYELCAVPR
Sequence of Cytochrome P450 3A4 (Homo sapiens) (P08684 whole entry, looked up): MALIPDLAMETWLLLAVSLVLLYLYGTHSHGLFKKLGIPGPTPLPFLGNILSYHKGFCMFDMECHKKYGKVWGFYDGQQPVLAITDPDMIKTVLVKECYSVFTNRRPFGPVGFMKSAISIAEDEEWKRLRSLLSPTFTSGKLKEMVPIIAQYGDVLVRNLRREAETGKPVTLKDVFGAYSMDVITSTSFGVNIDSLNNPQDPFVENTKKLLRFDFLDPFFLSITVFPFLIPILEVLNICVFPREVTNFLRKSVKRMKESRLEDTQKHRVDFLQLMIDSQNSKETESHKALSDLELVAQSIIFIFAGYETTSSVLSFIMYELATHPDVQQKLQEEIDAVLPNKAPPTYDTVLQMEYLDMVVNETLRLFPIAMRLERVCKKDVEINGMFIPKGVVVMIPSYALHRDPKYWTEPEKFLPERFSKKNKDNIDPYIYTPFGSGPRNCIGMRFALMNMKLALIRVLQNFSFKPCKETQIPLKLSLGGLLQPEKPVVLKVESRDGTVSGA
Sequence of Cytochrome P450 2C19 (Homo sapiens) (P33261 whole entry, looked up): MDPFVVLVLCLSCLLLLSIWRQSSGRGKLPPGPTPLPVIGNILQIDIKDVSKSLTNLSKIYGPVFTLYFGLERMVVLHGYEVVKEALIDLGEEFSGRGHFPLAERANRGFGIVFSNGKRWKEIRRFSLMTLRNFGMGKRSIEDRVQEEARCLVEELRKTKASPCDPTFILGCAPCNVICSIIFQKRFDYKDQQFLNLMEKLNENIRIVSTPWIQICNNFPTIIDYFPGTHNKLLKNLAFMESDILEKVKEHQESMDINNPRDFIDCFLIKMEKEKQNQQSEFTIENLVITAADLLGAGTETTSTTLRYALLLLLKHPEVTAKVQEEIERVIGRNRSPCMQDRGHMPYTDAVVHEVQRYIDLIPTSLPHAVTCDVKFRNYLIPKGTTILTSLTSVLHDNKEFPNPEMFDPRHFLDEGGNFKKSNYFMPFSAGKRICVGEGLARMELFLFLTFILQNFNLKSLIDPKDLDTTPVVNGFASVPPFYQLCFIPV
Sequence of Acetylcholinesterase (Homo sapiens) (P22303 whole entry, looked up): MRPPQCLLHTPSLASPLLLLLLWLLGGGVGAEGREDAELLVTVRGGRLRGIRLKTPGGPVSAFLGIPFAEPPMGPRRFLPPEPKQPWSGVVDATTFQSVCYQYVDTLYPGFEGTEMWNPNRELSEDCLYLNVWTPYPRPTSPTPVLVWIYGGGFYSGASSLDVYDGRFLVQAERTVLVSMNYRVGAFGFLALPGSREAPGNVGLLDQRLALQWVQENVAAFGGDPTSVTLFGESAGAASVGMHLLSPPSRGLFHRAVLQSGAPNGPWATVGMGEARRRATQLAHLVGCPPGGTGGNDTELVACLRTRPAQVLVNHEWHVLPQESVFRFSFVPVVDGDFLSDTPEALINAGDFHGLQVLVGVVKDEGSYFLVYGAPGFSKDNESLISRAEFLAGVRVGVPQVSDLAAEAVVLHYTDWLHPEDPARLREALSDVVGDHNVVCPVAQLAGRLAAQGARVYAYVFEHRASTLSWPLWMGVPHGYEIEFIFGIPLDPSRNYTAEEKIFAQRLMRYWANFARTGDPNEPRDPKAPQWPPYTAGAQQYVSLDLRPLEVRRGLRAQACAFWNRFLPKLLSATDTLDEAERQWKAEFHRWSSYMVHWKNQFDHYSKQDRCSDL
Sequence of Voltage-gated inwardly rectifying potassium channel KCNH2 (Homo sapiens) (Q12809 whole entry, looked up): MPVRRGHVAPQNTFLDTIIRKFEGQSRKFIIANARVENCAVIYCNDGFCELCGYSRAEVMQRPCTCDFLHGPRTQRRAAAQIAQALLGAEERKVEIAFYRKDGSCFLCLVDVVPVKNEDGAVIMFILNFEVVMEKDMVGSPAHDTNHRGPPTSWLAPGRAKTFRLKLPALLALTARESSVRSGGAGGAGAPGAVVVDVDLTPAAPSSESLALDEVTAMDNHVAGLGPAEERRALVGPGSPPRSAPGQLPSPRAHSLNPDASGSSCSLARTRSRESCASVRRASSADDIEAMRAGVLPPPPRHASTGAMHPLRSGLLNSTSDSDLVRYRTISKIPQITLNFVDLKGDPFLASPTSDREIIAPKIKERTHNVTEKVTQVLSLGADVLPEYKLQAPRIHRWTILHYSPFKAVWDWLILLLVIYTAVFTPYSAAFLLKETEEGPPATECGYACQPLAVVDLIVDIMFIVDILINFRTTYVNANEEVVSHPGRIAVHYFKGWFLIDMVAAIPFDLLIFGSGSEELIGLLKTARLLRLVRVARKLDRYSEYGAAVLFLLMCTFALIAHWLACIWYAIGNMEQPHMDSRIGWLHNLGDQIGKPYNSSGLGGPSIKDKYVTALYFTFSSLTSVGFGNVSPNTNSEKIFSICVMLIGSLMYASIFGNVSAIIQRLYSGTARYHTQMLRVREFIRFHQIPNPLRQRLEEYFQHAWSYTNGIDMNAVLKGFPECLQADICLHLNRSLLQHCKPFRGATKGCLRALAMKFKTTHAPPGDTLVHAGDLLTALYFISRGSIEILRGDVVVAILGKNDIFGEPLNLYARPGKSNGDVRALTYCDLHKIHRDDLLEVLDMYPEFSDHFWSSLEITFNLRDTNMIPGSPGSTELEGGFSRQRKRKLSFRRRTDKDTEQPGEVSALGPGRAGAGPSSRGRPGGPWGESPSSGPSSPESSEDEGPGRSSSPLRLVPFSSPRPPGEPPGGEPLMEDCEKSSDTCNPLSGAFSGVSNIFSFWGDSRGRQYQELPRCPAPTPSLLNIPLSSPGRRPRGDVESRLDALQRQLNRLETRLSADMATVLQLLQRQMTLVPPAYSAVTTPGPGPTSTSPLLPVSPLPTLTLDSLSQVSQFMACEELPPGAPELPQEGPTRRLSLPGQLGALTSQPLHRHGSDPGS
Sequence of Cytochrome P450 1A2 (Homo sapiens) (P05177 whole entry, looked up): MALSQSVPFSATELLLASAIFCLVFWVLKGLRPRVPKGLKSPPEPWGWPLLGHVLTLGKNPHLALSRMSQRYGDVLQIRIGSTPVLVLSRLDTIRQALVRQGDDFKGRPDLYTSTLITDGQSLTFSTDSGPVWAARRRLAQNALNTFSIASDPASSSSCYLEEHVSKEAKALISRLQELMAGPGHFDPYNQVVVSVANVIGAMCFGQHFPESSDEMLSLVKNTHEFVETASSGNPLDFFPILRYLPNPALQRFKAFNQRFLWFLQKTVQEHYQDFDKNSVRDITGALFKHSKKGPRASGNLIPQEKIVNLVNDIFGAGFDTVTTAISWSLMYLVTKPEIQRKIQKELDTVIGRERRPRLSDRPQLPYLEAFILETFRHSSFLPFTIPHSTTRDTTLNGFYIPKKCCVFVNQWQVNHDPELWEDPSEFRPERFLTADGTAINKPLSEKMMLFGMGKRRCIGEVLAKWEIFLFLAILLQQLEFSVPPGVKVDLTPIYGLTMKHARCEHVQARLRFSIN
Sequence of Cytochrome P450 2C9 (Homo sapiens) (P11712 whole entry, looked up): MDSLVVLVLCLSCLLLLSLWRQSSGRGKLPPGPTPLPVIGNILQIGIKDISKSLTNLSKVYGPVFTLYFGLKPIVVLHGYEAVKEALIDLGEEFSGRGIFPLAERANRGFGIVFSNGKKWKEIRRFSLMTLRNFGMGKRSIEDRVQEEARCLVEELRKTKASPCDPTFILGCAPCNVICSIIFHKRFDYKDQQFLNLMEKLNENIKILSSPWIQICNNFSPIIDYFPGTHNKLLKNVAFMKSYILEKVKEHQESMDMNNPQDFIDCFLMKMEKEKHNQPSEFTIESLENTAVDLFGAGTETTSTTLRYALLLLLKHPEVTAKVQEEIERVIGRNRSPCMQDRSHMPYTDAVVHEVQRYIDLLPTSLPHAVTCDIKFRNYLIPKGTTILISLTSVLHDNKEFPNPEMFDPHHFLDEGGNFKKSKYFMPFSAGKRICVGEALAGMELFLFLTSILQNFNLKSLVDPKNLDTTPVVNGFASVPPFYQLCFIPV

| Compound | Potency [1] | Potency [2] | Potency [3] | Potency [4] | Potency [5] | Potency [6] | Potency [7] | Potency [8] | Potency [9] |
| --- | --- | --- | --- | --- | --- | --- | --- | --- | --- |
| O=Cc1ccccc1 | inactive | inactive | inactive | inactive | inactive | inactive | inactive | inactive |  |
| CCCCc1ccccc1 | inactive | inactive | inactive | inactive | inactive | inactive | inactive | inactive | inactive |
| Clc1ccc(C(c2ccc(Cl)cc2)C(Cl)Cl)cc1 | inactive | inactive | inactive | 64.3 µM (active) | 181 nM (active) and 113 nM (active) | 5.11 µM (active) and 6.33 µM (active) | 6.43 µM (active) and 8.94 µM (active) | 24.9 µM (active) and 19.5 µM (active) |  |
| CCN(CC)C(=S)S | inactive | inactive | inactive | inactive | 71.6 µM (active) and 50 µM (active) and inactive | 62.9 µM (active) and 31.7 µM (active) | 40.3 µM (active) | inactive |  |
| C#CC1(O)CCCCC1 | inactive | inactive | inactive | inactive | inactive | inactive | inactive | inactive | inactive |
| [F][Sn]([c]1ccccc1)([c]1ccccc1)[c]1ccccc1 | inactive | inactive | inactive | 2.83 µM (active) | 3.99 µM (active) | 2 µM (active) | inactive | 3.09 µM (active) |  |
| O=c1[nH]c2cc(Cl)ccc2n1C1CCNCC1 | inactive | inactive | inactive | 15.5 µM (active) | inactive |  |  |  |  |
| CCOP(=S)(OCC)SC(CCl)N1C(=O)c2ccccc2C1=O (configuration not stated) | 63.3 µM (active) | 10 µM (active) | 1.42 µM (active) | 39.9 µM (active) | 0.399 µM (active) | 1.12 µM (active) | 63.3 µM (active) | inactive | 1.59 µM (active) |
| CC(Cc1ccccc1)N(C)Cc1ccco1 (configuration not stated) | inactive | inactive | inactive | 0.776 µM (active) | 7.76 µM (active) | inactive | inactive | inactive |  |
| C[C@]12C/C(=C/O)C(=O)C[C@@H]1CC[C@@H]1[C@@H]2CC[C@@]2(C)[C@H]1CC[C@]2(C)O | inactive | inactive | inactive | inactive | inactive | 35.9 µM (active) and 27.5 µM (active) | inactive | inactive |  |
| COP(=S)(OC)Oc1ccc([N+](=O)[O-])c(C)c1 | inactive | 50.2 µM (active) | inactive | 25.2 µM (active) | 0.399 µM (active) | 7.1 µM (active) | 1.12 µM (active) | inactive | 7.1 µM (active) |
| CC(Cl)CCl (configuration not stated) | inactive | inactive | inactive | inactive | 70.8 µM (active) | inactive | inactive | inactive | inactive |
| CC(C)[C@@H](Nc1ccc(C(F)(F)F)cc1Cl)C(=O)OC(C#N)c1cccc(Oc2ccccc2)c1 (some centres not stated) | inactive | inactive | inactive | inactive | 10.8 µM (active) | 6.09 µM (active) | inactive | inactive |  |
| O=S1(=O)OCC2C(CO1)C1(Cl)C(Cl)=C(Cl)C2(Cl)C1(Cl)Cl (configuration not stated) | inactive | inactive | inactive | inactive | 1.59 µM (active) | 15.9 µM (active) | 31.7 µM (active) | 17.4 µM (active) |  |
| Nc1cc(Cl)ccc1Cl | inactive | inactive | inactive | inactive | inactive | inactive | 31.5 µM (active) | inactive |  |
| CC(=O)[O][Pb]([c]1ccccc1)([c]1ccccc1)[c]1ccccc1 | inactive | inactive | inactive | 22.4 µM (active) | 8.94 µM (active) | 3.17 µM (active) | 39.9 µM (active) |  |  |
| C[C@]12CC[C@H]3[C@@H](CCC4=CC(=O)CC[C@@H]43)[C@@H]1CC[C@@H]2OC(=O)CCc1ccco1 | inactive | inactive | inactive | inactive | inactive | 17.4 µM (active) | inactive | 10.7 µM (active) |  |
| CCCCN(CCCC)C(=S)[S-].CCCCN(CCCC)C(=S)[S-].[Ni+2] | inactive | inactive | inactive | inactive | inactive | inactive | inactive | inactive | inactive |
| CCCCN(CCCC)C(=S)S | inactive | inactive | inactive | 1.59 µM (active) | inactive |  |  |  |  |
| CCN(CC)CCc1c[nH]c2ccccc12 | inactive | inactive | inactive | 5.26 µM (active) | inactive | inactive | 52.6 µM (active) | inactive | inactive |
| CCCCCON=O | inactive | inactive | inactive | inactive | inactive | inactive | inactive | inactive |  |
| S=C=NCCc1ccccc1 | inactive | inactive | inactive | 11.3 µM (active) | 20.1 µM (active) | 17.9 µM (active) | 10.1 µM (active) | 15.5 µM (active) | 20.1 µM (active) |
